# PMC7862700, “An all-to-all approach to the identification of sequence-specific readers for epigenetic DNA modifications on cytosine”
# How the values were obtained:
# Assay in all cases: DAPPL (digital affinity profiling via proximity ligation, sequencing); 10 mM Tris-HCl pH 7.5, 50 mM NaCl, 1 mM DTT, 4% glycerol, room temperature, 30 min; GST-TFs on glutathione beads, 16-mer random dsDNA library, 0.1% formaldehyde crosslink after washing; high values mean tight binding
# FEV = target: T1, FEV (Homo sapiens, UniProt Q99581 1-238); conditions: protein: recombinant; tags: N-terminal GST; dsDNA, one strand shown
# T1 sequence: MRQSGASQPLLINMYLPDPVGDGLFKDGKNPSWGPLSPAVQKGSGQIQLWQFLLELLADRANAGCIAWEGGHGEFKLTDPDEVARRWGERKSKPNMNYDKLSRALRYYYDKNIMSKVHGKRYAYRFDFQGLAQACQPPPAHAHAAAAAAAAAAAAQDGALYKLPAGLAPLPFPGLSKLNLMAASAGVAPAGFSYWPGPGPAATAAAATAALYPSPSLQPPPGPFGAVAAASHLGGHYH
# Summary of the method: (§1)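 Binding signal is each hexamer's read frequency for a factor divided by its frequency in the tag-only sample. The factors were GST-fused human transcription factors from yeast, captured on glutathione beads, DNA-barcoded and pooled with that sample. Pools were incubated with 200 nmole of a random double-stranded 16-mer DNA library in Tris/NaCl/DTT/glycerol buffer at room temperature for 30 min, then washed, crosslinked with 0.1% formaldehyde, proximity-ligated with BsaI/T4 ligase (1 h, 37 °C), PCR-amplified and sequenced on an Illumina NextSeq500.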
# ETV5 = ETV5 (Homo sapiens, UniProt P41161 1-510); conditions: protein: recombinant; tags: N-terminal GST; dsDNA, one strand shown
# ETV5, sequence (P41161 whole entry): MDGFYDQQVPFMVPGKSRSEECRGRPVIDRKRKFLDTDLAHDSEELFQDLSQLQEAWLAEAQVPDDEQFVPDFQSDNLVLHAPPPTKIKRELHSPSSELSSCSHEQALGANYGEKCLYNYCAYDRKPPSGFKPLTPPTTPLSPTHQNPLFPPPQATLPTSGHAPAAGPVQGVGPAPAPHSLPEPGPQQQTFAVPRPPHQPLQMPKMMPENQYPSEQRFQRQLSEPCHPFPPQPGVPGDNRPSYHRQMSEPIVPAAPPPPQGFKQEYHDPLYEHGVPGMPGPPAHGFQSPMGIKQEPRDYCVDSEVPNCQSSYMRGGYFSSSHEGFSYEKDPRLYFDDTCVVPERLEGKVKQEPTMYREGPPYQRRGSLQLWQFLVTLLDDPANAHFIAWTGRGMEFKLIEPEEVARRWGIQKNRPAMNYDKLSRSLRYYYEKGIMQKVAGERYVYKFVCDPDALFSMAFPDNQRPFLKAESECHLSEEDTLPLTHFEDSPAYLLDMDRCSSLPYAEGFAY
# Summary of the method: as §1
# HSF1 = HSF1 (Homo sapiens, UniProt Q00613 1-529); conditions: protein: recombinant; tags: N-terminal GST; chain copies: 3; dsDNA, one strand shown
# HSF1, sequence (Q00613 whole entry): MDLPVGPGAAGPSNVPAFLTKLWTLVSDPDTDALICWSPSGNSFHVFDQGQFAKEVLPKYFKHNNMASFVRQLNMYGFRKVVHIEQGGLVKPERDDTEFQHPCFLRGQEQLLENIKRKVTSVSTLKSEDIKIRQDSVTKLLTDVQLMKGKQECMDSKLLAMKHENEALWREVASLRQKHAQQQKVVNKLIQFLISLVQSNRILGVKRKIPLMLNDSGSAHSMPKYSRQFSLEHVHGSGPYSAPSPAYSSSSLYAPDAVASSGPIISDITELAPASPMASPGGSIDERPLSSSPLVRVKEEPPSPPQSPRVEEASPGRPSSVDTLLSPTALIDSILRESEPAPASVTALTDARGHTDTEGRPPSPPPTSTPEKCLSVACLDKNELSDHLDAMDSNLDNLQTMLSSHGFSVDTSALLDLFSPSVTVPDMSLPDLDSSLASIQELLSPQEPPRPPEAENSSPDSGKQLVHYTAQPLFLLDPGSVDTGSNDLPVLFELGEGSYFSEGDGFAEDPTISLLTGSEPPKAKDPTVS
# Summary of the method: as §1
# SPIC = target: T2, SPIC (Homo sapiens, UniProt Q8N5J4 1-248); conditions: protein: recombinant; tags: N-terminal GST; dsDNA, one strand shown
# T2 sequence: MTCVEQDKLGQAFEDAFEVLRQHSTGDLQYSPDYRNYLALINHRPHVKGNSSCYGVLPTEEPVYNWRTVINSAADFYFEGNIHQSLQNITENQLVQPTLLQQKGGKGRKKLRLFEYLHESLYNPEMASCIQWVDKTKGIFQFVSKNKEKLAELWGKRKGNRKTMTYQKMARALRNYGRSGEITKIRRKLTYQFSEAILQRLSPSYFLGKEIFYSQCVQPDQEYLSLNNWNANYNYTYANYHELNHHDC
# Summary of the method: as §1
# ELF4 = ELF4 (Homo sapiens, UniProt Q99607 1-663); conditions: protein: recombinant; tags: N-terminal GST; dsDNA, one strand shown
# ELF4, sequence (Q99607 whole entry): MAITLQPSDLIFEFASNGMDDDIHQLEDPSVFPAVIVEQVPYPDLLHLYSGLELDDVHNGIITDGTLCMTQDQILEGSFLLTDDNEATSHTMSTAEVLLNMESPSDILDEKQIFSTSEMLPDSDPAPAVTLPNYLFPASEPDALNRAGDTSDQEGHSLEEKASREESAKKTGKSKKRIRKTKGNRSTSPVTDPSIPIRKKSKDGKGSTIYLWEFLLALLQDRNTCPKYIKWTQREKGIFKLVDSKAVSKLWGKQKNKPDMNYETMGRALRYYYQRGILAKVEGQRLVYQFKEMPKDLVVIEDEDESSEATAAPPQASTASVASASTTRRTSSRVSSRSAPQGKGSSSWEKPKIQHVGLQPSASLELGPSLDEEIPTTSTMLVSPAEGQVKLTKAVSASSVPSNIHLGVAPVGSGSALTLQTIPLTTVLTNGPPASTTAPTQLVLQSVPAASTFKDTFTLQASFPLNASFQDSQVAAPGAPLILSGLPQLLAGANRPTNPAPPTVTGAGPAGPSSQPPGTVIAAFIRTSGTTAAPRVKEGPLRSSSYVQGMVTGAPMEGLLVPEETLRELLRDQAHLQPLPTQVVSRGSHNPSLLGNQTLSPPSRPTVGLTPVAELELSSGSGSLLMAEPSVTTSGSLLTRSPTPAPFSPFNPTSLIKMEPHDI
# Summary of the method: as §1
# ELK4 = target: T3, ELK4 (Homo sapiens, UniProt P28324-2 1-405); conditions: protein: recombinant; tags: N-terminal GST; dsDNA, one strand shown
# T3 sequence: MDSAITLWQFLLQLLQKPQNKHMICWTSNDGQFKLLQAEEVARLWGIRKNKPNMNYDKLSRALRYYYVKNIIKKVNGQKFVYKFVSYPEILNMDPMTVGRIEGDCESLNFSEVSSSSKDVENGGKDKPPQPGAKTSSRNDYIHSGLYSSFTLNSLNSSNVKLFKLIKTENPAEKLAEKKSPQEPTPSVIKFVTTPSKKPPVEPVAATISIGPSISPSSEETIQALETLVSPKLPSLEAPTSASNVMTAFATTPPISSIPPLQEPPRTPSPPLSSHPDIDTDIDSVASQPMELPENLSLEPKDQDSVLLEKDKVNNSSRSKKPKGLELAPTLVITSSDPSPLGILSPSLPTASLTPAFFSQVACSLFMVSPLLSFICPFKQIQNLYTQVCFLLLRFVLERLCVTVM
# Summary of the method: as §1
# ETV2 = target: T4, ETV2 (Homo sapiens, UniProt O00321 1-342); conditions: protein: recombinant; tags: N-terminal GST; dsDNA, one strand shown
# T4 sequence: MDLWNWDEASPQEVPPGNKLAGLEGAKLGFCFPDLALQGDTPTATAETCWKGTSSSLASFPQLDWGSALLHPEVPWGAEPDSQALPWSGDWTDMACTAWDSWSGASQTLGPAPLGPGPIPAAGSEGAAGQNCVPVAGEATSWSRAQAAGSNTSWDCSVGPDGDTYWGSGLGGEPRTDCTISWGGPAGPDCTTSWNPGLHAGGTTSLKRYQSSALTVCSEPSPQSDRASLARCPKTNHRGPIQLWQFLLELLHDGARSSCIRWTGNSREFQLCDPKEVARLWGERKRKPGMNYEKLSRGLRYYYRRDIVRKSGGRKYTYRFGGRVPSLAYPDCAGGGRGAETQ
# Summary of the method: as §1
# ELF3 = target: T5, ELF3 (Homo sapiens, UniProt P78545 1-371); conditions: protein: recombinant; tags: N-terminal GST; dsDNA, one strand shown
# T5 sequence: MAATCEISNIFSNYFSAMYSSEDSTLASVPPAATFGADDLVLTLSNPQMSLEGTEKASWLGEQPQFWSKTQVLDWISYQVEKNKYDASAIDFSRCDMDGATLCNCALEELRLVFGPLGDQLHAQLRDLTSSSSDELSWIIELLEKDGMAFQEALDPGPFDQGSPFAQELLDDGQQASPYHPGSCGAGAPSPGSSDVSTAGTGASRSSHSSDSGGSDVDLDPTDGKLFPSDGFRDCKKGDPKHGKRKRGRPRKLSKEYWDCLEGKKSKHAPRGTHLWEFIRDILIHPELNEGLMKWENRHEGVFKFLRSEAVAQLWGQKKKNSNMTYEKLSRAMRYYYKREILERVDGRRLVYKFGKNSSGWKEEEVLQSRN
# Summary of the method: as §1
# CRX = CRX (Homo sapiens, UniProt O43186 1-299); conditions: protein: recombinant; tags: N-terminal GST; dsDNA, one strand shown
# CRX, sequence (O43186 whole entry): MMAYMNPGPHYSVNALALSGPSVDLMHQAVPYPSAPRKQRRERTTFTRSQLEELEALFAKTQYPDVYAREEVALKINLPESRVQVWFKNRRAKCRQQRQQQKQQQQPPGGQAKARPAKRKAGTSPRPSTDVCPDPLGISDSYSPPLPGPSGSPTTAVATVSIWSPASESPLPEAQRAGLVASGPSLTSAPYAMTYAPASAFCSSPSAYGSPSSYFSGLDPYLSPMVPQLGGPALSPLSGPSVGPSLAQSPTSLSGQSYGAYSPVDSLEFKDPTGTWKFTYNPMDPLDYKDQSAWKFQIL
# Summary of the method: as §1
# ETV1 = ETV1 (Homo sapiens, UniProt P50549 1-477); conditions: protein: recombinant; tags: N-terminal GST; dsDNA, one strand shown
# ETV1, sequence (P50549 whole entry): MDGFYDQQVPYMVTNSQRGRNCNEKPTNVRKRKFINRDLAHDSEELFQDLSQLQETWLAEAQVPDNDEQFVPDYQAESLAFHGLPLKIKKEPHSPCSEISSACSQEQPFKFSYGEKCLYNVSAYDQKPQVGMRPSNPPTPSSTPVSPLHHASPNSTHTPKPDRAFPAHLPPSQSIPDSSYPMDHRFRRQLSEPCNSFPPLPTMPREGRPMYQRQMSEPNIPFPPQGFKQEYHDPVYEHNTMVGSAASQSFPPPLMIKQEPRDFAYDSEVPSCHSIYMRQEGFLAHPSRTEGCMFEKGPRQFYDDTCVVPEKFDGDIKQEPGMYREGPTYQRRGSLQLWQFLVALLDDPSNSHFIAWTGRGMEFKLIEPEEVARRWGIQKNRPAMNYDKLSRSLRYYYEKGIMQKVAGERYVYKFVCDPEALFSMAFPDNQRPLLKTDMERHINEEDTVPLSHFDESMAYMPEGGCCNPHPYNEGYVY
# Summary of the method: as §1
# ERF = target: T6, ERF (Homo sapiens, UniProt P50548 1-548); conditions: protein: recombinant; tags: N-terminal GST; dsDNA, one strand shown
# T6 sequence: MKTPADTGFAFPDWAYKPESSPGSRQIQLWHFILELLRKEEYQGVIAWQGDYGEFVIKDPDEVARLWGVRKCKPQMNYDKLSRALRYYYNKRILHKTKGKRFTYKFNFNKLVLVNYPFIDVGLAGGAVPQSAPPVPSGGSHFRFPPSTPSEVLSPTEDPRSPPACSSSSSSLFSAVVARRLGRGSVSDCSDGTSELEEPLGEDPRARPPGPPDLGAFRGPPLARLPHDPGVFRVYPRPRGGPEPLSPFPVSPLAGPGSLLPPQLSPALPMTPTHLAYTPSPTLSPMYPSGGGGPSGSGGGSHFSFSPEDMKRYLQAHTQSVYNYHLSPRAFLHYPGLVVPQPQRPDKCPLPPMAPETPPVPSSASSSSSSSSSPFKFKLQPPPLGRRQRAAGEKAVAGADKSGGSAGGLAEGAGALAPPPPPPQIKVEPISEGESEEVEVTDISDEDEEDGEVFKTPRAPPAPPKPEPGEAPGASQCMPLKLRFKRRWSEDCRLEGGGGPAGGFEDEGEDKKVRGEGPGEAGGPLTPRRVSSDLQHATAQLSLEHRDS
# Summary of the method: as §1
# ETV3L = target: T7, ETV3L (Homo sapiens, UniProt Q6ZN32 1-361); conditions: protein: recombinant; tags: N-terminal GST; dsDNA, one strand shown
# T7 sequence: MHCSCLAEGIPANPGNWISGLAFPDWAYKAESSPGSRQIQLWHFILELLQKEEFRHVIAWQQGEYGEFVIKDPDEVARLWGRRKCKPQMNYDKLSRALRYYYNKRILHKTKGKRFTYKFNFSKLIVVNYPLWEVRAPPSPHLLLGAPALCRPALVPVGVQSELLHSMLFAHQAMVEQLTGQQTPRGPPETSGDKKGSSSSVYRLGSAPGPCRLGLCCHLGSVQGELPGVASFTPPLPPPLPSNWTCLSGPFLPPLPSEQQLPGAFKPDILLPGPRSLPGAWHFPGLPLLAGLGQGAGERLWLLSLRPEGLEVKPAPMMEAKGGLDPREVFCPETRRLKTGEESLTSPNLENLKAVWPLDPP
# Summary of the method: as §1
# ETS2 = target: T8, ETS2 (Homo sapiens, UniProt P15036 1-469); conditions: protein: recombinant; tags: N-terminal GST; dsDNA, one strand shown
# T8 sequence: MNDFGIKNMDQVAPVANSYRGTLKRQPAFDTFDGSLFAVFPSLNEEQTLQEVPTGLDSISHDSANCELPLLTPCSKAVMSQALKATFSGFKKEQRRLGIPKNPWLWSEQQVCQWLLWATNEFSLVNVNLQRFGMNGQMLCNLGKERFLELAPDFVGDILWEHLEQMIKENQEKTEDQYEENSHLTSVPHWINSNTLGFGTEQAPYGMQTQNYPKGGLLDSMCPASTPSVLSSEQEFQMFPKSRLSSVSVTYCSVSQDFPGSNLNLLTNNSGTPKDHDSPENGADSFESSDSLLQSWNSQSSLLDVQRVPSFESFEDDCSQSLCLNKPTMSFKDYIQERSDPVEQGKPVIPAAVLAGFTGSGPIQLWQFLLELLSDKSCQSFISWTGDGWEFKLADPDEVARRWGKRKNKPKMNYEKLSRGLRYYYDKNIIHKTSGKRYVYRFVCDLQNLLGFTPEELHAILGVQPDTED
# Summary of the method: as §1
# SPDEF = target: T9, SPDEF (Homo sapiens, UniProt O95238 1-335); conditions: protein: recombinant; tags: N-terminal GST; dsDNA, one strand shown
# T9 sequence: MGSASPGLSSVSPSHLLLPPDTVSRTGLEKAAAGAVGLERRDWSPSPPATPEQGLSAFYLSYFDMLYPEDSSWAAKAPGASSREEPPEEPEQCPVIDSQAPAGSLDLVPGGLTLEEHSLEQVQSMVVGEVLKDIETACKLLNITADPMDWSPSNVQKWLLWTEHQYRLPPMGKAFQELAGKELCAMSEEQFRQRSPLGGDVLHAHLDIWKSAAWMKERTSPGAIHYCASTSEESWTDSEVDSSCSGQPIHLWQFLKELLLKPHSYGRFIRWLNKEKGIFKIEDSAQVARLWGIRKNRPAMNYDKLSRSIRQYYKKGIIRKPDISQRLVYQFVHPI
# Summary of the method: as §1
# ETV7 = target: T10, ETV7 (Homo sapiens, UniProt Q9Y603 1-341); conditions: protein: recombinant; tags: N-terminal GST; dsDNA, one strand shown
# T10 sequence: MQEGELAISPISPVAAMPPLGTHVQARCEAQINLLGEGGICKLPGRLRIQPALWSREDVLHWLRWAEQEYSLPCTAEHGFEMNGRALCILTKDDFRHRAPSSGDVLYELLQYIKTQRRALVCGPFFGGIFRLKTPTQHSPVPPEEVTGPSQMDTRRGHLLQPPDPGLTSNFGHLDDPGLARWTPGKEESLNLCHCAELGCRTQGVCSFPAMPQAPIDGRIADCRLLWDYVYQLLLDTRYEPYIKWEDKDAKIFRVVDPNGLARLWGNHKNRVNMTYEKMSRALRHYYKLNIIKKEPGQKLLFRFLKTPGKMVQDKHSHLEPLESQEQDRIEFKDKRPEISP
# Summary of the method: as §1
# ELF5 = target: T11, ELF5 (Homo sapiens, UniProt Q9UKW6-2 1-255); conditions: protein: recombinant; tags: N-terminal GST; dsDNA, one strand shown
# T11 sequence: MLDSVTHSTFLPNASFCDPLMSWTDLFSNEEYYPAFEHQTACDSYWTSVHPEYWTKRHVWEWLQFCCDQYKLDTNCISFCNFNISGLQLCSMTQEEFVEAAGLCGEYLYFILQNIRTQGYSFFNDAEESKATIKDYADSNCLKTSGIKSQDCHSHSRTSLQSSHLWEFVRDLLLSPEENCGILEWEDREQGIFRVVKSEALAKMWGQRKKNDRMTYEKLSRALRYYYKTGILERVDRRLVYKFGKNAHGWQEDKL
# Summary of the method: as §1
# ETV3 = target: T12, ETV3 (Homo sapiens, UniProt P41162-2 1-143); conditions: protein: recombinant; tags: N-terminal GST; dsDNA, one strand shown
# T12 sequence: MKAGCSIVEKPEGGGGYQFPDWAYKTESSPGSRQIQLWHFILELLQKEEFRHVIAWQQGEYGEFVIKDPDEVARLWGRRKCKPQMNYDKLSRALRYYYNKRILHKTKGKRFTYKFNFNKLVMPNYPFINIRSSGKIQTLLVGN
# Summary of the method: as §1
# ETV6 = ETV6 (Homo sapiens, UniProt P41212 1-452); conditions: protein: recombinant; tags: N-terminal GST; dsDNA, one strand shown
# ETV6, sequence (P41212 whole entry): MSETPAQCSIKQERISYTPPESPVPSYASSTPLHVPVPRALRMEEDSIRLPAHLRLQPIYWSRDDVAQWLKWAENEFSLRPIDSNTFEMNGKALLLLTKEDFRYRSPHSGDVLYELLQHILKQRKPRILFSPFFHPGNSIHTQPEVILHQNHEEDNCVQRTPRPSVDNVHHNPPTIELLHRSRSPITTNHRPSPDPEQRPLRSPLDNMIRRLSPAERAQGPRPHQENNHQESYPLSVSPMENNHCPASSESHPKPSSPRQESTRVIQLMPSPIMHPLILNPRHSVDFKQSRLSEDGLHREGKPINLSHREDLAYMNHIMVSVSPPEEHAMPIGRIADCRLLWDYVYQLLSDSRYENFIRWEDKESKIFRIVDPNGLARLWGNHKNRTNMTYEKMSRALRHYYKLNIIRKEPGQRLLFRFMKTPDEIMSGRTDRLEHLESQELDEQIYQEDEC
# Summary of the method: as §1
sequence,measurement,setting,value
CGTATA,binding signal,FEV,"1.04 fold enrichment (6-mer frequency, TF over GST control)"
same,binding signal,ETV5,"1.15 fold enrichment (6-mer frequency, TF over GST control)"
same,binding signal,HSF1,"1.03 fold enrichment (6-mer frequency, TF over GST control)"
same,binding signal,SPIC,"1.19 fold enrichment (6-mer frequency, TF over GST control)"
same,binding signal,ELF4,"1.13 fold enrichment (6-mer frequency, TF over GST control)"
same,binding signal,ELK4,"1.07 fold enrichment (6-mer frequency, TF over GST control)"
same,binding signal,ETV2,"1.12 fold enrichment (6-mer frequency, TF over GST control)"
same,binding signal,ELF3,"1.24 fold enrichment (6-mer frequency, TF over GST control)"
same,binding signal,CRX,"1.07 fold enrichment (6-mer frequency, TF over GST control)"
same,binding signal,ETV1,"1.19 fold enrichment (6-mer frequency, TF over GST control)"
same,binding signal,ERF,"1.13 fold enrichment (6-mer frequency, TF over GST control)"
same,binding signal,ETV3L,"1.1 fold enrichment (6-mer frequency, TF over GST control)"
same,binding signal,ETS2,"1.11 fold enrichment (6-mer frequency, TF over GST control)"
same,binding signal,SPDEF,"1.21 fold enrichment (6-mer frequency, TF over GST control)"
same,binding signal,ETV7,"1.15 fold enrichment (6-mer frequency, TF over GST control)"
same,binding signal,ELF5,"1.16 fold enrichment (6-mer frequency, TF over GST control)"
same,binding signal,ETV3,"1.18 fold enrichment (6-mer frequency, TF over GST control)"
same,binding signal,ETV6,"1.08 fold enrichment (6-mer frequency, TF over GST control)"
